In PubChem BioAssay:
Active and inactive are the calls of the source. How the calls were made is not given here.

target: Pantothenate synthetase (Mycobacterium tuberculosis (strain ATCC 25618 / H37Rv)) (UniProt P9WIL5); assay: Recombinant Mtb pantothenate synthetase (PanC) inhibitors, coupled enzyme, confirmatory (AID 375); conditions: coupled enzyme assay; at 10 µM, hits give high values;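 further: 0% = full reaction with vehicle and 100% = no enzyme background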
Sequence (P9WIL5 whole entry, looked up): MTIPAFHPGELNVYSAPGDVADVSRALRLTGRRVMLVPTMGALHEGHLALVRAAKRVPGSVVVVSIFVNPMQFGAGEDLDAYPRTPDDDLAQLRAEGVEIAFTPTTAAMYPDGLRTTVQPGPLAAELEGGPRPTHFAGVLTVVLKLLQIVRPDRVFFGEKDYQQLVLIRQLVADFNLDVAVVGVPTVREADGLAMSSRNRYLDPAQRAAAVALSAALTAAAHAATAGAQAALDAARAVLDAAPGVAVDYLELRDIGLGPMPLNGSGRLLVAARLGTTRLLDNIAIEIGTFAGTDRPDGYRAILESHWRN

SMILES	inhibition
CC(C)C1N=C2c3ccccc3N=C(SCC(=O)NCCc3ccc(S(N)(=O)=O)cc3)N2C1=O (centres undefined)	0% (inactive)
O=C(NC1CC1)c1cccc(Nc2ccc(-c3ccc4c(c3)OCCO4)nn2)c1	1% (inactive)
O=C(CCNS(=O)(=O)c1cccs1)Nc1ccccc1F	3% (inactive)
O=C1C/C(=C/NCc2ccccc2)C(=O)N1	3% (inactive)
O=C(CS(=O)(=O)c1cn(Cc2ccc(Cl)cc2)c2ccccc12)N1CCOCC1	0% (inactive)
O=S(=O)(c1ccc2c(c1)OCCO2)N1CCN(Cc2ccc3c(c2)OCO3)CC1	4% (inactive)
CS(=O)(=O)NCc1nnc(SCC(=O)NC2CCCCC2)n1-c1ccc(F)cc1	0% (inactive)
COc1ccccc1Nc1nc(N)nc(-c2cc3ccccc3o2)n1	0% (inactive)
Cc1nn(-c2ccccc2)c(Cl)c1C(=O)NCC(=O)O	0% (inactive)
COc1ccc(NC(=O)NCCN2C(=O)C3C4C=CC(C4)C3C2=O)cc1 (centres undefined)	1% (inactive)
COc1ccc(OCC(=O)Nc2cccc3ncccc23)cc1	2% (inactive)
COc1ccc(CCNC(=O)CN(c2ccccc2OC)S(C)(=O)=O)cc1	0% (inactive)
Cc1ccc(-n2nnnc2SCC(=O)N2CCc3ccccc3C2)cc1	4% (inactive)
COCCCNC(=O)CCCn1c(=O)c2ccccc2n(CC(=O)Nc2c(C)cccc2C)c1=O	0% (inactive)
COc1cccc(-c2cc(C(F)(F)F)n3ncc(C(=O)O)c3n2)c1	0% (inactive)
COc1cccc(OCc2nc3ccccc3[nH]2)c1	0% (inactive)
CCOC(=O)N1CCN(c2cc(=O)n(-c3cccc(Br)c3)c(=O)[nH]2)CC1	0% (inactive)
O=C(/C=N/O)NCc1ccncc1	1% (inactive)
CCOc1cc(C2C(C#N)=C(N)Oc3n[nH]c(CC)c32)ccc1OCCN1CCOCC1 (centres undefined)	0% (inactive)
O=C1c2ccccc2NC2CCCCCN12 (centres undefined)	0% (inactive)

SMILES	inhibition
CCCc1nc(N2CCOCC2)c(C#N)c2c1CCCC2	4% (inactive)
CC(C)NCC(O)COc1ccc(CC(N)=O)cc1 (centres undefined)	0% (inactive)
Cc1cc(C)c(C#N)c(SCc2[nH]nc3c2C(c2ccccc2)C(C#N)=C(N)O3)n1 (centres undefined)	0% (inactive)
O=C(OCc1ccccc1F)c1ccc2c(c1)OCCO2	3% (inactive)
COc1ccccc1NC(=O)N(Cc1ccccc1)c1ccccn1	6% (inactive)
Cn1cc(C(=O)c2ccc(F)cc2)cc1-c1nc2ccccc2n1C	6% (inactive)
COCC(=O)N(Cc1nc2ccccc2c(=O)[nH]1)Cc1cccs1	0% (inactive)
Cc1ccc2[nH]c3c(c2c1)CCc1cn[nH]c1-3	0% (inactive)
COc1ccc(Cl)cc1Nc1nc(NCCO)nc(N2CCCC2)n1	9% (inactive)
Cc1ccc2cc(CN(CC(C)C)C(=O)C3CCCO3)c(=O)[nH]c2c1 (centres undefined)	0% (inactive)
CCOC(=O)c1c(NC(=O)Cn2c(=O)oc3ccccc32)oc(C)c1C(C)=O	0% (inactive)
O=C(NC1CCCC1)C(c1cccs1)N(Cc1ccco1)C(=O)Cn1nnc(-c2cccs2)n1 (centres undefined)	0% (inactive)
Cc1cccc(OCC(=O)N(Cc2cccs2)C2CCS(=O)(=O)C2)c1C (centres undefined)	3% (inactive)
O=C(c1cccc(Cl)c1)N1CCN(Cc2ccncc2)CC1	0% (inactive)
O=S(=O)(NC1CCCCC1NS(=O)(=O)c1ccc(F)cc1)c1ccc(F)cc1 (centres undefined)	0% (inactive)
CCOc1ccccc1NC(=O)CSc1c(C)n[nH]c1C	5% (inactive)
CCOc1ccc(N(CC(=O)NC2CCCC2)S(=O)(=O)c2c(C)[nH]c(=O)[nH]c2=O)cc1	0% (inactive)
CCN(CC)CCN1C(=O)C(O)=C(C(=O)c2cccs2)C1c1ccc(C)o1 (centres undefined)	0% (inactive)
Cc1cc(C)n(CCCNC(=O)c2ccc(S(=O)(=O)NCc3ccco3)cc2)n1	3% (inactive)
